The whole screen tested about 390,000 compounds, of which about 610 (0.16%) were called active. About 4% were inconclusive and are not listed. The sample as a whole holds a higher share of actives than the screen did. Unmarked numbers belong to inactive results. The call rests on the fitted dose curve; in most records, active means well fitted inhibition curve with a large enough effect; inconclusive means small, poorly fitted or top-dose-only effect, or effect the other way, or another doubt; inactive means no such curve, though single readings can be large or run the other way.
On the % scale 0 is the no-effect control and ±100 the full control effect; potency means the concentration at half of the fitted maximal effect.

A short description of this test: Nrf2 qHTS screen for inhibitors: counterscreen for cytotoxicity. The following applies: A549 ARE-Fluc cells, CellTiter-Fluor viability, 18-24 h; series mostly up to 46 µM; activity change, negative = cytotoxicity: at the top concentration. From the text: NIH Molecular Libraries Probe Production Network [MLPCN]
NIH Chemical Genomics Center [NCGC]
Assay Provider: Shyam Biswal, Johns Hopkins University
Nrf2 is a transcription factor that maintains cellular redox homoestasis and protects cells from xenobiotics. Nrf2 binds to the antioxidant response element (ARE) to induce gene expression of a broad spectrum of genes that encode for antioxidants. […] Finding a small molecule that act as an inhibitor of Nrf2 function would represent a novel therapeutic target that could lead to improvement in survival of patients undergoing chemo- and/or radio- therapy.
So here we implemented a counterscreen to weed out the cytotoxic compounds.
1. Shibata, T., et al., Genetic Alteration of Keap1 Confers Constitutive Nrf2 Activation and Resistance to Chemotherapy in Gallbladder Cancer. Gastroenterology, 2008.
2. Sjoblom, T., et al., The consensus coding sequences of human breast and colorectal cancers. Science, 2006. 314(5797): p. 268-74.
NCGC Assay Protocol Summary:
A concentration-response assay was performed with A549 ARE_Fluc cells which are suspended in 5% FBS OPTI-MEM. Five uL were dispensed into 1536-well white TC-treated plate using the Kalypsys dispenser to achieve a density of 5000 cells/well in all columns except column 1. The plate is incubated at 37deg C at 5% CO2 for 2 hours before 23 nL of compounds are added with the Kalypsys pin tool equipped with a 1,536-pin array containing 10-nL slotted pins (FP1S10, 0.457-mm diameter, 50.8 mm long; V&P Scientific). The control compounds Budesonide and Staurosporine are both added at a concentration of 2mM and Budesonide is also added as a 1:10 titration, starting at 200uM, to achieve dose-response. After an 18-24 hour incubation at 37deg C at 5% CO2, 5ul of medium is added to column 1. Afterwards 1ul of 5x of CellTiter-Fluor (Promega) is added to every well. The plate is then incubated at 37deg C at 5% CO2 for 30 minutes before they are read on the ViewLux (Perkin Elmer) for a fluorescent read Ex=405(10)/Em=525(10) for a 3 second exposure, 2x binning, and high gain. Then 3 uL of 3x BugLite is dispensed into all wells and the plate is incubated at ambient room temperature for 15 minutes. Afterwards another ViewLux read is performed using the clear filter to get a luminescent read with the settings of 40 second exposure, 2x binning, and high gain. Cytotoxicity is assessed through the first fluorescent read and then biochemical activity against Nrf2 is measured in the luminescent read.
For `CCC(C)(O)C(=O)OC1C(=O)OC2CC3C(C)=CC(=O)C(O)C3(C)C3C4(O)OCC23C1C(C)C4O` (stereo not given), the Potency was 5.8 µM (active).

Consider `Cc1ccc(-n2c(/C=C/c3cccc(C(F)(F)F)c3)nc3ccccc3c2=O)cc1`, for which the “activity change, negative = cytotoxicity” value is -0.777%.

Regarding `O=Cc1cn(Cc2ccc(F)cc2Cl)c2ccccc12`, the “activity change, negative = cytotoxicity” value was 0.05%.

Consider `O=P1(Oc2ccccc2)CC(O)C(O)C(COCc2ccccc2)O1` (stereo not given), for which the “activity change, negative = cytotoxicity” value was -0.0059%.

In the case of `CN1CCN(c2cc(N3CCNCC3)ccc2[N+](=O)[O-])CC1`, the Potency was 16.4 µM (active).

In the case of `COc1cc([C@@H]2c3cc4c(cc3[C@H](OC(C)=O)[C@H]3COC(=O)[C@H]23)OCO4)cc(OC)c1OC`, the “activity change, negative = cytotoxicity” value is -4.1%.

For `CO[C@H]1[C@@H](O)[C@@H](C)O[C@H](O[C@H]2[C@H](Oc3cccc4c(O)c5c(=O)oc6ccc(C)c7c(=O)oc(c34)c5c67)O[C@H](C)[C@H](O)[C@@H]2O)[C@@H]1O`, the “activity change, negative = cytotoxicity” value is -11.9%.

On to `O=C(O)c1cc[c]([Sb](=[O])([OH])[OH])cc1[N+](=O)[O-]`, for which the “activity change, negative = cytotoxicity” value was 6.48%.

Turning to `CC1=CC(=Cc2sc3ccccc3[n+]2C)C=C(C)O1`, the Potency is 2.59 µM (active).

Turning to `CCN(CC)c1ccc([N+](=O)[O-])c2cccnc12`, the “activity change, negative = cytotoxicity” value is -17.6%.

Take `CC(c1ccccc1)(c1ccccc1)c1ccncc1`: the “activity change, negative = cytotoxicity” value is 8.35%.

With `CCN1CCN(c2ccc([N+](=O)[O-])cc2C#N)CC1`, the “activity change, negative = cytotoxicity” value was -0.62%.

Regarding `S=P(c1ccccc1)(c1ccccc1)c1c(-c2ccccc2)[nH]c2ccccc12`, the “activity change, negative = cytotoxicity” value is -15.8%.

As for `Cc1ccc(C(C)C)c(OCC(=O)N2CCN(CC(=O)N3CCOCC3)CC2)c1`, the “activity change, negative = cytotoxicity” value is -1.23%.

As for `CCN(CC)C(=O)c1ccc(NC(=O)c2sccc2-c2ccccc2)cc1`, the “activity change, negative = cytotoxicity” value is 4.65%.

Take `CN(c1ccccc1)c1ccc([N+](=O)[O-])c2nonc12`: the Potency was 20.6 µM (active).

As to `Cc1cccc(OP(=O)(Oc2cccc(C)c2)OC(c2ccccc2)C(F)(F)F)c1` (stereo not given), the “activity change, negative = cytotoxicity” value was 13.4%.

For `CC(C)(C)c1ccc(CN2C(=O)CN=C(c3ccccc3)c3ccccc32)cc1`, the Potency is 25.9 µM (active).

For the compound `c1ccc(CC2CCCCN2)cc1` (stereo not given), the “activity change, negative = cytotoxicity” value was -2.1%.

Regarding `CCCCCCCCCCCCn1ccc(=N)cc1`, the “activity change, negative = cytotoxicity” value was -16.4%.

For the compound `CC(Cc1ccccc1)NCCC(c1ccccc1)c1ccccc1` (stereo not given), the “activity change, negative = cytotoxicity” value is -4.79%.

As to `CC(=O)OC1C2(CC3N4C(=O)C5(CO)SSC4(CC31O)C(=O)N5C)OC(C)C(C)(C)C2=O` (stereo not given), the Potency was 7.31 µM (active).

Turning to `O=C1CC(=O)N(Cc2ccccc2)C(=O)N1CCCCCCN1C(=O)CC(=O)N(Cc2ccccc2)C1=O`, the “activity change, negative = cytotoxicity” value is 1.06%.

With `Cc1ccc(NC(=O)N(Cc2ccc3c(c2)OCO3)C2CCN(Cc3ccccc3)CC2)cc1F`, the “activity change, negative = cytotoxicity” value was -4.53%.

With `COC(=O)C1=C(c2cc3ccccc3o2)C[C@@H]2CC[C@H]1N2C(=O)NC1CCCCC1`, the “activity change, negative = cytotoxicity” value was -2.75%.

For `CSc1nc2ccc(C)cc2c(=O)n1-c1cccnc1`, the “activity change, negative = cytotoxicity” value is -2.75%.

For `CC(C)(C)[C@]1(O)C[C@@H]2OC(=O)C[C@@]23C(=O)O[C@@H]2OC(=O)[C@H](O)[C@]213`, the “activity change, negative = cytotoxicity” value is 2.45%.

As to `Cc1ccc(Cn2nnnc2CN2CCC(n3nnc4ccccc43)CC2)cc1`, the “activity change, negative = cytotoxicity” value was -13.9%.

As to `COc1cccc(-c2nc3ccc(N4CCN(C)CC4)cc3[nH]2)c1`, the “activity change, negative = cytotoxicity” value was -4.58%.

Turning to `CC(C)c1ccc(-n2c(O)c(/C=N/N3CCOCC3)c(=O)[nH]c2=S)cc1`, the “activity change, negative = cytotoxicity” value is 0.295%.

For the origin of these results see PubChem BioAssay AID504648 (National Center for Advancing Translational Sciences (NCATS), 2011).
